Our source for the Potency and outcome values is PubChem BioAssay AID1347417 (National Center for Advancing Translational Sciences (NCATS), 2020).

Several values for one entry are separate records, joined by “and”; a condition that tells them apart may be missing. Identical values can stand only once. The campaign covered roughly 120,000 compounds. About 5,300 (4.4%) were called active. Where a call stands in place of a potency, no number is given. Inconclusive results (about 22%) are left out. Calls follow the shape of the dose curve; as a rule, active = well fitted inhibition curve with a large enough effect; inconclusive = small, poorly fitted or top-dose-only effect; inactive = no such curve, though single readings can be large or run the other way. Only a selection was taken, and actives are over-represented in it overall. Some compounds were tested as several samples or in several runs, with calls that do not always agree.
Potency is read from the fitted curve at half-maximal effect.

This test is described as follows: qHTS Primary assay for Inhibitors of Plasmodium falciparum Dd2 growth in vitro. Also: nearly all actives have a fitted effect of over 65% in size. The note with it: P. falciparum Dd2 growth, SYBR Green, 72 h; series mostly up to 28.9 µM. Summed up: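 Readout: SYBR Green fluorescence, 485 nm excitation, 535 nm emission, after ~16 h lysis at 37C. Before that, Dd2-infected red cells (2.5% hematocrit) grew 72 h with compound, 29 uM top final concentration.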
In general terms: In qHTS, concentration-response curves come from the screen itself.
As for `FC(F)(F)CN1C2CCC1CN(c1cncc(Cl)n1)C2`, the Potency entry is “inactive”.
The same measure, in the same setting: the value for `CC(NC(=O)c1coc(COc2ccc3c(c2)OCO3)n1)c1ccc2[nH]ccc2c1` (stereo not given) was “inactive”; that for `Cn1cncc1-c1nnc([C@H]2CCN(CC3CC3)C2)o1` was “inactive”; that for `CCOC(=O)CCNC(=O)N1CC[C@H]2C(=O)NCCCCCCN(Cc3ccncc3)[C@@H]2C1` was “inactive”.
Same read-out and setting: under `C=CCNC(=O)CCc1c(CC)nn(-c2ccccc2)c1Oc1ccccc1OC` stands “inactive”; under `CC(=O)c1c(C)nn(CC(=O)N2C[C@H](O)[C@@H](N3CCC(O)CC3)C2)c1C`, “inactive”; under `CCc1nc2c(=O)n(CC(=O)NCc3ccc(Cl)cc3)nc(C)c2s1`, “inactive”.
Turning to `COc1cccc(-c2n[nH]c3c2C(c2cccc(O)c2)N(C)C3=O)c1` (stereo not given), the Potency entry is “inactive”.
Same read-out and setting: the value for `CCCCN1C(=O)c2[nH]nc(-c3ccccc3O)c2C1c1cccc(OCc2ccccc2)c1` (stereo not given) was 3.16 µM (active); that for `CCCOc1ccc(C2c3c(-c4ccccc4O)n[nH]c3C(=O)N2Cc2cccnc2)cc1` (stereo not given) was “inactive”.
As for `Cc1cc(C(=O)NCC2Cn3cccc3C(=O)N2C)nn1C` (stereo not given), the Potency result is “inactive”.
Same read-out and setting: the value for `CC(C)CN1C(=O)c2ccccc2C(C(=O)NCc2ccccn2)C12CCCC2` (stereo not given) was “inactive”; that for `COc1ccccc1NC(=O)C1c2ccccc2C(=O)N(CC(C)C)C12CCCC2` (stereo not given) was 3.55 µM (active).
Take `COC(=O)CCNC(=O)C1c2ccccc2C(=O)N(CC(C)C)C12CCCC2` (stereo not given): the Potency result was “inactive”.
Still for that read-out and setting: under `Cc1ccc2c(c1)N1C(=O)OC[C@@H]1CCN(C(=O)c1ccno1)C2` stands “inactive”; under `Cc1cc(C)cc(C(=O)N2CC(c3nnc(-c4ccncc4)o3)C3(CCOCC3)C2)c1` (stereo not given), “inactive”.
Consider `CC(C)(C)c1nc(C(=O)N2CCOCC2)n2ccccc12`, for which the Potency entry is “inactive”.
Take `O=C(c1nc(-c2cccnc2)c2cnccn12)N1CCN(c2ncccn2)CC1`: the Potency entry was “inactive”.
Same read-out and setting: the value for `Cc1cccc(C)c1-c1nc(C(=O)N2CCN(c3ncccn3)CC2)n2ccccc12` was “inactive and 12.6 µM (active)”.
Take `CN(CC1CCOC1)C(=O)c1ccc(F)cc1F` (stereo not given): the outcome was “inactive [at 5.79 µM]”.
For the compound `CCOC(=O)C1CCCN(C(=O)Cc2ccc(N(Cc3cccc(F)c3)C(=O)c3ccco3)cc2)C1` (stereo not given), the Potency is 3.98 µM (active).
The same measure, in the same setting: under `O=C(Cc1cccc(F)c1)N1CCCC(Cc2nncn2-c2ccccc2)C1` (stereo not given) stands “inactive”; under `CC(C)NC(=O)Cc1ccc(N(Cc2cccc(F)c2)C(=O)c2ccco2)cc1`, “inactive”; under `CN(CC(=O)N1CCCC(Cc2nncn2-c2ccccc2)C1)S(=O)(=O)c1cccs1` (stereo not given), “inactive”.
As for `Cc1ccccc1C(=O)NCc1cccnc1Oc1cccc(C(F)(F)F)c1`, the Potency result is “inactive”.
Take `COc1cccc(-c2cc(C(=O)N3CCC(c4nn(C)c(=O)n4C(C)C)CC3)[nH]n2)c1`: the Potency result is “inactive”.
Turning to `CCC(C(=O)Nc1ccc2c(c1)CN(Cc1cc(F)cc(F)c1)C(=O)CO2)c1ccccc1` (stereo not given), the Potency is 6.31 µM (active).
As to `CCC1Oc2ccc(NC(=O)c3cccs3)cc2CN(Cc2ccc(F)cc2)C1=O` (stereo not given), the Potency result is “inactive”.
As for `CCC(C)N1Cc2cc(NC(=O)c3ccc([N+](=O)[O-])cc3)ccc2OCC1=O` (stereo not given), the Potency entry is “inactive”.
The same measure, in the same setting: under `O=C1Nc2ccccc2C12CCN([S+](=O)([O-])c1cccc(C(F)(F)F)c1)C2` (stereo not given) stands “inactive”.
Same read-out and setting: the value for `COc1ccc([C@H]2C[C@@H](O)[C@@H](O)[C@@H]2NC(=O)c2ccccc2)cc1` was “inactive”; that for `CCOc1ccccc1NC(=O)Cn1nnc(C(=O)Nc2ccc(C)c(C)c2)c1N` was “inactive”; that for `COc1ccccc1Nc1c2c(nc3ccc(NC(=O)/C=C/c4cc(OC)c(OC)c(OC)c4)cc13)CCCC2` was 3.98 µM (active).
Same read-out and setting: the value for `CCOc1ccc(C(=O)Nc2ccc3nc4c(c(Nc5ccccc5OC)c3c2)CCCC4)cc1` was 11.2 µM (active).
As to `COc1cc(NC(=O)c2nc3ccccc3nc2C)cc(OC)c1OC`, the Potency entry was “inactive”.
As for `CCOc1ccc(-n2nc3ccc(NC(=O)c4ccc(OC)c(Cl)c4)cc3n2)cc1`, the Potency entry is “inactive”.
For `COc1cc(C(=O)Nc2ccc(-n3c(C)nc4ccccc4c3=O)cc2)cc(OC)c1OC`, the Potency entry is “inactive”.
Take `Cc1noc(-c2ccco2)c1C(=O)NC(C)c1ccccc1` (stereo not given): the Potency result is “inactive”.
With `O=[S+]([O-])(c1ccc(Br)cc1)c1nnn2c1nc(NC1CC1)c1ccccc12`, the Potency entry is “inactive”.
Still for that read-out and setting: the value for `CCc1cc(=O)n(CC(=O)Nc2cccc(C(C)=O)c2)c(-c2ccccc2)n1` was “inactive”; that for `Cc1ccc(NC(=O)CC2=C3CCCCC3NC2=O)cc1` (stereo not given) was “inactive”.
Turning to `CC(Cn1cncn1)Nc1nc(-c2ccncc2)nc2c1cnn2C` (stereo not given), the Potency entry is “inactive”.
For the compound `Cc1ccccc1-c1ccc(C(=O)NCCCn2ccnc2C(C)C)cn1`, the Potency entry is “inactive”.
On to `CC(C)c1nccn1CCCNc1nc(-c2ccncc2)nc2c1cnn2C`, for which the Potency was 12.6 µM (active).
The same measure, in the same setting: under `O=C(NC1CCCCC1)N1C[C@@H]2C[C@H](C1)c1c(NS(=O)(=O)c3ccccc3)ccc(=O)n1C2` stands “inactive”; under `Cc1cc(C)cc(NC(=O)Cn2nc3n(c2=O)CCCC3)c1`, “inactive”; under `COC1C(=O)N(C2CCN(Cc3ccc(O)cc3)CC2)C12CCOCC2` (stereo not given), “inactive”.
With `Cc1nn2c(c1-c1ccnn1C(C)C)N(CC1CCOCC1)CCC2`, the Potency entry is “inactive”.
On the same count and under the same terms, under `Cc1nn2c(c1-c1ccccc1-c1ccccc1)N(CC1CC1)CCC2` stands 0.316 µM (active); under `Cc1nn2c(c1-c1ccccc1-c1ccccc1)N(C(=O)CN1CCOCC1)CCC2`, “inactive”; under `Cc1ncsc1C1N(C2CCN(C(=O)c3ccncc3)CC2)C(=O)C12CCCC2` (stereo not given), “inactive”.
With `Cc1ccccc1NC(=O)CCOc1ccccc1`, the Potency result was “inactive”.
Take `Cc1ccccc1NC(=O)c1cc2cn(C(C)C)cc2s1`: the Potency was 8.91 µM (active).
Still for that read-out and setting: the value for `Cc1ccccc1NC(=O)c1cc2c([nH]c1=O)CC(C)(C)CC2=O` was “inactive”; that for `CCn1cc(S(=O)(=O)N2CCC3(CC2)CN(Cc2ccc(OC)cc2)C3=O)cn1` was “inactive”; that for `C=CCNC(=O)c1cn2c(n1)CN([S+](C)(=O)[O-])CC2` was “inactive”.
As to `CN(C)c1ccc(NC(=O)Cn2nc3n(c2=O)CCCCC3)cc1`, the Potency result is “inactive”.
`COc1ccc(C(=O)N2CCCCCCNC(=O)CC2)cn1`: the Potency result was “inactive”.
Regarding `O=C(NCc1ccccc1)[C@@H]1Cc2nc[nH]c2CN1Cc1cccc(OC(F)(F)F)c1`, the Potency was 10 µM (active).
The same measure, in the same setting: the value for `O=C(NCc1ccco1)[C@@H]1Cc2nc[nH]c2CN1CCCc1ccccc1` was 7.94 µM (active); that for `COc1cccc(CC(=O)N2CCC(N3C(=O)CCC3C(=O)NCc3ccccc3)CC2)c1` (stereo not given) was “inactive”.
Still for that read-out and setting: the value for `O=C(CCc1conc1-c1ccccc1)NCc1ccco1` was “inactive”; that for `O=C(O)CCC(=O)N1Cc2[nH]cnc2C[C@H]1c1nc(-c2ccc3ccccc3c2)no1` was “inactive”; that for `O=C(NCc1ccco1)C1CCCN(c2cnn(Cc3ccccc3)c(=O)c2)C1` (stereo not given) was “inactive”.
As for `Fc1ccc(NC2CCCN(Cc3ccc(C#Cc4cncnc4)cc3)C2)cc1F` (stereo not given), the Potency result is “inactive”.
Regarding `O=C1COc2ccc(-c3cncnc3)nc2CN1Cc1ccc(F)cc1`, the Potency entry was “inactive”.
Same read-out and setting: the value for `OC1CC([C@@H](Cc2ccccn2)NC2CCC3(CCNCC3)CC2)C1` (stereo not given in full) was “inactive”.
Still for that read-out and setting: under `CC1CCCN(Cc2c(O)ccc3c(=O)c(Oc4ccc(C(C)(C)C)cc4)c(C(F)(F)F)oc23)C1` (stereo not given) stands 0.316 µM (active); under `Cc1ccc(C)c(Oc2c(C(F)(F)F)oc3c(CN4CCN(C)CC4)c(O)ccc3c2=O)c1`, 0.501 µM (active).
As for `COc1ccc(-c2c(C)c3ccc(O)c(CN4CCCC4)c3oc2=O)cc1OC`, the Potency entry is “inactive”.
For the compound `Cc1ccc(Oc2c(C(F)(F)F)oc3c(CN4CCCCC4)c(O)ccc3c2=O)cc1`, the Potency was 3.55 µM (active).
Turning to `Cc1ccc2nc3n(c2c1)[C@@H](CNC(=O)c1ccc(C#N)cc1)COC3`, the Potency entry is “inactive”.
Consider `O=C(c1ccc(F)cc1)N1CCC2(CN[S+](=O)([O-])c3ccccc3N2)C1` (stereo not given), for which the Potency result was “inactive”.
Consider `O=C1CC2(CCN(C(=O)CCn3ccccc3=O)C2)C(=O)N1` (stereo not given), for which the Potency result is “inactive”.
Take `CN[C@@H](CC(C)C)C(=O)N[C@@H]1C=C(C(=O)N[C@@H](Cc2ccc(O)cc2)C(N)=O)C[C@@H](O)[C@@H]1O`: the Potency entry is “inactive”.
On the same count and under the same terms, the value for `O=C(NCCc1ccc(Cl)cc1)c1ccc2nccn2c1` was “inactive”; that for `O=C(CCCN1C(=O)C(c2ccccc2)Oc2cccnc21)NCCc1noc(-c2ccncc2)n1` (stereo not given) was “inactive”.
As to `Cc1ccc2oc(C(=O)N(C)CCc3ccccc3)c(C)c2c1`, the Potency result is “inactive”.
In the case of `O=C(NCc1ccncc1)C1CN(S(=O)(=O)c2cccnc2)CC12CCOCC2` (stereo not given), the Potency entry is “inactive”.
The same measure, in the same setting: under `CN1CCN(Cc2ccc(Nc3ncc(-c4cccnc4)c4c3OCC4)cc2)CC1` stands 10 µM (active); under `COc1ncccc1Nc1ncc(-c2ccccc2)c2c1OCC2`, “inactive”; under `COc1ccccc1-c1cnc(NC(=O)c2ccc(Cl)cc2)c2c1CCO2`, “inactive”.
On the same count and under the same terms, the value for `COc1cccc(C(=O)N2CCC(N3CCCCCC3=O)CC2)c1` was “inactive”; that for `Cc1cccc(C)c1CN1CCC2(CC1)Cc1ccccc1CNC2=O` was “inactive”.
The same measure, in the same setting: under `CC(C)Cc1ccc(CN2CCC3(CC2)Cc2ccccc2CNC3=O)cc1` stands 11.2 µM (active); under `O=C1NCc2ccccc2CC12CCN(Cc1cccc(Cl)c1)CC2`, “inactive”; under `Cc1cc2nc3n(c(=O)c2n1CC(=O)NCc1ccc(F)cc1)CCCCC3`, “inactive”.
`O=C(c1ccccc1F)N1CCCC2(C1)C(=NC1CCCCC1)NC(=O)N2c1cc(F)cc(F)c1` (stereo not given): the Potency entry is “inactive”.
On the same count and under the same terms, the value for `COC(=O)N1CCC2(CC1)C(=NC1CCCC1)NC(=O)N2c1cc(F)cc(F)c1` was “inactive”; that for `COc1ccc(C(=O)N2CCCC3(C2)C(=NC2CCCC2)NC(=O)N3c2cc(F)cc(F)c2)cc1` (stereo not given) was “inactive”.
The same measure, in the same setting: the value for `CC(C)CCN1CCC2(C1)C(=NC1CCCCC1)NC(=O)N2c1cc(F)cc(F)c1` (stereo not given) was 8.91 µM (active); that for `O=C1NC(=NC2CCCC2)C2(CCCN(Cc3ccsc3)C2)N1c1cc(F)cc(F)c1` (stereo not given) was 5.01 µM (active).
On the same count and under the same terms, the value for `O=C1NC(=NC2CCCCC2)C2(CCCN(S(=O)(=O)c3cccs3)C2)N1c1cc(F)cc(F)c1` (stereo not given) was “inactive”.
Regarding `CS(=O)(=O)N(C1CCOCC1)C1CCN(C(=O)CC2CCCC2)CC1`, the Potency entry is “inactive”.
For `COc1ccc(-c2nc(C(C)C)nc3c2CN(C(=O)c2ccc(C(F)(F)F)cc2)CC3)cc1`, the Potency result is “inactive”.
Regarding `O=C(c1cccc(Cl)c1)N1CCc2nc(C3CC3)nc(-c3ccc(Cl)cc3)c2C1`, the Potency entry is “inactive”.
On the same count and under the same terms, the value for `O=C(c1ccc(C(F)(F)F)cc1)N1CCc2nc(C3CC3)nc(-c3ccc(Cl)cc3)c2C1` was “inactive”.
Still for that read-out and setting: the value for `COc1ccc(C(=O)N2CCc3nc(C(C)C)nc(-c4ccc(Cl)cc4)c3CC2)cc1` was 11.2 µM (active); that for `COc1ccc(-c2nc(C(C)C)nc3c2CN(C(=O)c2ccccc2F)CC3)cc1` was “inactive”.
Turning to `COc1ccc(-c2nc(C3CC3)nc3c2CCN(C(=O)c2ccc(C(F)(F)F)cc2)CC3)cc1`, the Potency was 5.01 µM (active).
